# Source: PubChem BioAssay AID2315 (National Center for Advancing Translational Sciences (NCATS), 2010)
# Among all 290,000 compounds or so, about 27,000 (9.3%) were called active. No stated cut-off is given here; in the data, active means inhibition mostly above about 28% (no sharp cut-off); inactive means mostly below about 43%. For the sample, actives were picked, then their nearest neighbours and some compounds at random.
# Experiment: A qHTS for Small Molecule Inhibitors of Shiga Toxin; further: 0% is about no effect
# Details: Vero cells, Shiga toxin protein synthesis inhibition reporter; at 38.7 µM, hits give high values
row,Compound,inhibition
1,Cc1ccc(S(=O)(=O)N2CCN(c3ccccc3)CC2)cc1C,-9.21% (inactive)
2,COc1ccc(C(=O)NCc2nnc(SCC(=O)Nc3cccc(OC)c3)o2)cc1,-4.36% (inactive)
3,COc1ccc2c(c1)C(=C(C#N)C#N)C(=O)N2CCc1ccccc1,6.44% (inactive)
4,CN(C)/C=C(\C=[N+](C)C)c1[nH]ncc1[N+](=O)[O-],-4.31% (inactive)
5,COc1ccccc1C(=O)N/C(=C/c1ccco1)C(=O)Nc1ccc(C(=O)O)cc1,-2.72% (inactive)
6,CCOC(=O)c1cc2n(c1N)-c1ccccc1C2=O,72.9% (active)
7,NC(=O)COc1ccc(NC(=O)c2ccccc2-c2ccccc2)cc1,-16.2% (inactive)
8,CCc1nc(SCC(=O)NNC(=O)c2ccc(C)cc2)c2ccccc2n1,-1.93% (inactive)
9,O=C(CN1C2=NCCN2c2ccccc21)c1cccs1,-3.32% (inactive)
10,COC(=O)c1ccc(C2C3=C(Nc4nnnn42)c2ccccc2OC3)cc1 (stereo not drawn),-11.2% (inactive)
11,Cc1c(NC(=O)CSCc2ccccc2)cccc1C(=O)O,31.3% (inactive)
12,CCOc1ccc(NC(=O)C/C(C)=N/NC(=O)Cc2cccs2)cc1,2.74% (inactive)
13,O=c1[nH]cnc(O)c1C(c1ccc(F)cc1)c1c(O)nc[nH]c1=O,8.92% (inactive)
14,CCOC(CNC(=O)C1CCN(S(=O)(=O)c2ccc3nc4c(c(C(=O)O)c3c2)CC(C)CC4)CC1)OCC (stereo not drawn),16.6% (inactive)
15,Cc1cc(C)n(CCC(=O)N2CCN(S(=O)(=O)c3ccc(C)c(C)c3)CC2)n1,-6.68% (inactive)
16,CCc1ccc(NC(=O)N[C@H](C(=O)O)C(C)CC)cc1 (stereo partly drawn),-3.77% (inactive)
17,OC(c1ccc(Cl)cc1)C(CN1CCOCC1)c1ccccc1 (stereo not drawn),2.21% (inactive)
18,O=C(CCSc1ccccc1)N1CCN(c2ccccc2F)CC1,95.5% (active)
19,Cc1nnc(NC(=O)/C=C/c2ccco2)s1,45.9% (active)
20,CCc1c(O)nc(SCC(=O)N2CCCCC2)n(-c2ccccc2C)c1=O,13% (inactive)
21,CC(C)c1ccc(NC2CCCN(C(=O)c3ccncc3)C2)cc1 (stereo not drawn),-8.11% (inactive)
22,COc1ccc(C(CNC(=O)c2cc3c(s2)CCCC3)N2CCOCC2)cc1 (stereo not drawn),-16.3% (inactive)
23,CCOc1ccc(N(C)Cc2cc(=O)oc3ccc(OC)cc23)cc1,-26.5% (inactive)
24,COc1ccc(C(C)=O)cc1COc1ccc(Cl)c(C)c1,7.61% (inactive)
25,COc1ccc(CN2CCCC(N3CCc4ccccc4C3)C2)c(O)c1 (stereo not drawn),-7.05% (inactive)

row,Compound,inhibition
1,CCOCCCNc1c(CC)c(C)c(C#N)c2nc3ccccc3n12,-5.72% (inactive)
2,CCC(C)c1ccccc1NC(=O)CN(C)CC(=O)Nc1ccccc1SC (stereo not drawn),-5.67% (inactive)
3,CCn1nnnc1SCC(=O)c1ccc(C)cc1C,77.4% (active)
4,COc1ccc(C(=O)NC(=S)N2CCCCC2c2cccnc2)cc1OC (stereo not drawn),-4.75% (inactive)
5,CCN(CC)CCCNC(=S)N(CCO)Cc1cc2cc3c(cc2[nH]c1=O)OCO3,-4.73% (inactive)
6,COc1ccc2c(c1)N(C)/C(=C1/SC(=S)N(NC(C)=O)C1=O)S2,7.78% (inactive)
7,CN(C)c1ccc(-c2nnc(-c3cccnc3)o2)cc1,104% (active)
8,Cc1cccc(N2C(=O)N3[C@H](c4ccc(F)cc4)[C@@H]4C(=O)N(C5CCCCC5)C(=O)[C@@H]4[C@]3(Cc3ccccc3)C2=O)c1,-2.98% (inactive)
9,CC(=NCc1ccco1)c1c(C(F)(F)F)[nH]n(-c2nc3ccccc3s2)c1=O,122% (active)
10,Cc1cccc2c1cnn2C(=O)CCC(=O)NC1CCCCC1,-4.08% (inactive)
11,CCOc1ccc(NC(=O)CSc2nncn2C)cc1,-2.49% (inactive)
12,COc1ccc(-n2nc(C(=O)Nc3cc(OC)c(OC)c(OC)c3)c3ccccc3c2=O)c(OC)c1,-1.7% (inactive)
13,O=C(NCCc1c[nH]c2ccccc12)c1cccc(Br)c1,22.8% (inactive)
14,CCN(CC)S(=O)(=O)c1ccc(N2CCOCC2)c(NC(=O)C2CSC3(C)CCC(=O)N23)c1 (stereo not drawn),-6.24% (inactive)
15,CCc1ccc(-c2nnn(Cc3nc4ccccc4s3)n2)cc1,81% (active)
16,COc1cccc(/C=N/NC(=O)c2[nH]nc3c2CCc2ccccc2-3)c1O,12.7% (inactive)
17,Cc1ccc(-c2csc(-c3cc(C)on3)n2)cc1,43% (active)
18,NC(=S)N/N=C/c1ccc([N+](=O)[O-])cc1,4.32% (inactive)
19,COC(=O)CSc1nc2ccccc2c(=O)n1Cc1ccccc1,-8.77% (inactive)
20,O=C(Nc1cccnc1)c1ccc2c(c1)OCO2,33% (active)
21,O=C(NC1CCCCC1)C1c2ccccc2C(=O)N1Cc1ccco1 (stereo not drawn),2.78% (inactive)
22,CCN(CC)CCCNC(=O)c1c(O)c2cc(F)cc3c2n(c1=O)C(C)CC3 (stereo not drawn),2.56% (inactive)
23,Cn1c(SCc2ccc(F)cc2)nnc1-c1ccncc1,3.38% (inactive)
24,COCC(=O)Nc1c(C(=O)N2CCCC2)oc2ccccc12,3.56% (inactive)
25,Cc1ccc(NC(=O)C2CCCN2S(=O)(=O)c2cccc3cccnc23)c(C)c1 (stereo not drawn),-11.1% (inactive)

row,Compound,inhibition
1,CCCC(=O)Nc1nc2ccc(NC(=O)c3c(F)c(F)c(OC)c(F)c3F)cc2s1,-15.8% (inactive)
2,O=C(Nc1ccc(S(=O)(=O)N2CCOCC2)cc1)c1ccc2ncsc2c1,64.5% (active)
3,Cc1cc(C)n(S(=O)(=O)c2cccc([N+](=O)[O-])c2)n1,-4.69% (inactive)
4,Cc1cc2cc3c(N)[nH]nc3nc2cc1C,40.9% (active)
5,CN(Cc1cc2cc(F)ccc2[nH]1)Cc1nc(-c2cnccn2)no1,-4.61% (inactive)
6,COc1ccc(NC(=O)CC2C(=O)NC3CCCCC3N2C(=O)c2ccc(F)cc2)cc1 (stereo not drawn),-4.42% (inactive)
7,O=C(c1ccc(OC2CCN(C/C=C/c3ccc(F)cc3)CC2)cc1)N1CCCCC1,-5.42% (inactive)
8,CN1CCN(Cc2nc3cc(NC(=O)COc4ccc([N+](=O)[O-])cc4)ccc3n2C)CC1,-2.13% (inactive)
9,CCOc1cccc(/C=N/N2C(=O)CSC2=S)c1O,38% (active)
10,O=C(c1ccc2ccccc2n1)N1CCN(c2ccccc2Cl)CC1,62.1% (active)
11,CC1CCN(c2c(NCc3ccc(C(=O)NCc4ccccc4)cc3)c(=O)c2=O)CC1,-6.77% (inactive)
12,COc1ccccc1N1CCC(N2CCN(CC(C)(C)C)C(CCO)C2)CC1 (stereo not drawn),-5.66% (inactive)
13,COc1cc(/C=C2\C(=N)N3N=C(CC(=O)N4CCOCC4)SC3=NC2=O)cc(OC)c1OC,-7.7% (inactive)
14,CCOc1ccccc1NC(=O)CCS(=O)(=O)c1cccc2nsnc12,-10.2% (inactive)
15,CC1CN(C(=S)Nc2ccc(Br)cc2Cl)CC(C)O1 (stereo not drawn),-7.71% (inactive)
16,S=C(Nc1cccc(Cl)c1)Nc1ccc2c(c1)OCCO2,61.2% (active)
17,CN(C)S(=O)(=O)N1CCC(Oc2cccc(C(=O)NCCCC3CCCC3)c2)CC1,56.6% (active)
18,C(=N\Nc1ccc2ccccc2n1)/c1ccc2c(c1)OCO2,4.21% (inactive)
19,CC1CCN(C(=O)c2ccc3c(c2)NC(=O)CN3)CC1,-6.93% (inactive)
20,Cc1nc(C)c(-c2csc(NCCc3ccccc3)n2)s1,13.4% (inactive)
21,Cc1ccc2c(C)c(C(=O)N(C)Cc3ccncn3)oc2c1C,4.22% (inactive)
22,Cc1cccc(NS(=O)(=O)c2cc(Cl)ccc2Cl)n1,2.75% (inactive)
23,CN(C(=O)CSc1nc(C2CC2)nc2ccccc12)c1nc(-c2ccccc2)cs1,14.4% (inactive)
24,C=CCn1c(=O)c(C(=O)NCc2ccc3c(c2)OCO3)c(O)c2ccccc21,-10.5% (inactive)
25,C=CCN1C(=NC(=O)COc2ccccc2)SC2CS(=O)(=O)CC21 (stereo not drawn),-9.63% (inactive)

row,Compound,inhibition
1,O=C(O)CCC(=O)N(Cc1ccccc1)Cc1ccccc1,-10.9% (inactive)
2,CCC(=O)Nc1ccc2c(c1)nc(CCN1CCN(c3ccccn3)CC1)n2C,-4.67% (inactive)
3,CCCCCCOC(=O)NCC(O)c1ccccc1 (stereo not drawn),85.6% (active)
4,Cc1ccc(C(=O)NC23CC4CC(CC(C4)C2)C3)c(Cl)c1,6.22% (inactive)
5,COc1ccc(OCc2nnc3n2N=C(c2ccccc2)C(CC(=O)O)S3)cc1 (stereo not drawn),-9.4% (inactive)
6,COc1ccc(S(=O)(=O)Nc2ccc3c(c2)OCO3)cc1Cl,-1.27% (active)
7,CCOc1ccccc1NC(=S)N1CCN(c2cccc(C)c2C)CC1,-4.41% (inactive)
8,COc1ccc(/C=C(/NC(=O)c2ccc(C)cc2)c2nc3ccccc3[nH]2)cc1OC,-2.72% (inactive)
9,Cc1cc(Br)ccc1NC(=S)NC1CCCC1,35.4% (inactive)
10,C/C(=C\c1ccccc1)C1NC(=O)c2c(sc3c2CCCC3)N1 (stereo not drawn),34.2% (inactive)
11,Cc1cccc(CSc2nnc(NC(=O)CSc3nnc(C)s3)s2)c1,-22% (inactive)
12,O=C(COc1ccc(Cl)cc1)NCCS(=O)(=O)N1CCN(c2ccc(F)cc2)CC1,29% (inactive)
13,COc1cc(OC)c(S(=O)(=O)Nc2ccccc2C(=O)O)cc1S(=O)(=O)Nc1ccccc1C(=O)O,7.19% (inactive)
14,COc1ccc(CC(=O)N/N=C/c2cc([N+](=O)[O-])cc(Br)c2O)cc1,-3.43% (inactive)
15,CS(=O)(=O)N1CCN(C(=O)Cc2ccccc2)CC1,8.45% (inactive)
16,COC(=O)CSc1nccc(-c2cccs2)n1,46.2% (inactive)
17,CCCc1ccc(OCCNC(=O)c2ccco2)cc1,78.3% (active)
18,COc1ccc(/C=C/C(=O)NC(=S)N2CCCC(C(N)=O)C2)cc1 (stereo not drawn),12.4% (inactive)
19,Cc1ccc(NC(=O)CSc2nn3c(=O)c(C)nnc3s2)cc1Cl,7.47% (inactive)
20,COc1cc2c(cc1OC)C(c1ccccc1Br)NC(=O)C2 (stereo not drawn),-13.7% (inactive)
21,Cc1cc(NC(=O)COC(=O)c2ccc(F)c(S(=O)(=O)N3CCOCC3)c2)no1,-2.48% (inactive)
22,COc1cc(OC)c(C(=O)Nc2ccc(N(C)C)cc2)cc1OC,77.9% (active)
23,O=C(CSC(=S)N1CCOCC1)c1cc(Br)cc(Br)c1O,-11.8% (inactive)
